This is one part of a sample in which hits are shown more often than they occur.
Pf Dd2 growth – blocks in vitro growth of P. falciparum Dd2 | hit rate 4.3% among 120,000 | P. falciparum Dd2 growth, SYBR Green, 72 h | Potency, µM (doses to about 28.9 µM), inactives show at the top dose activity, negative = inhibition, actives largely listed as inhibitors | AID 1347417; active = well fitted inhibition curve with a large enough effect;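 note: plate controls were DMSO vehicle for no effect and reference drug for full effect; nearly all actives have a fitted effect of over 65% in size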
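Infected erythrocytes (Dd2, 0.3% parasitemia, 2.5% hematocrit final) are added to compound in RPMI-1640/Albumax II medium, grown 72 h at 37C in low oxygen, then lysed with saponin/Triton-X containing SYBR Green and read by fluorescence.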
The depositor's hits bear a star; i = inactive; [ ] = remark or other dose. Potency is the fitted concentration of half-maximal effect.

SMILES	Pf Dd2 growth
COc1ccc(NC(=O)N2CCC(N3CC4CC(C3)[C@H]3CCCC(=O)N3C4)CC2)cc1OC (some centres undefined)	3.1%
COc1ccc(-n2nc(C(=O)NCCc3ccc(OC)c(OC)c3)c3c4ccccc4n(C)c3c2=O)cc1Cl	2µM*
C[C@H]1[C@@H]2[C@@H](O)C([C@H](C)C(=O)NC3CC3)CC[C@@]2(C)CC[C@@H]1NC(=O)c1cnccn1 (some centres undefined)	i
Cc1ccccc1CNC[C@H]1O[C@@H]2C[C@@H](CC(=O)N3CCC(F)(F)C3)O[C@@H]2[C@@H]1O	9.2%[44.1 µM]
c1ccc(CCc2noc(CN3CCCCC3CCn3cccn3)n2)cc1 (centres undefined)	i
Cc1nnn2c(C(=O)N3CCOCC3)cccc12	-4.4%[44.1 µM]
O=C(c1cccnc1)N1CCC(c2nc(C3CCOCC3)no2)C1 (centres undefined)	34.5%
O=c1[nH]ccn1C1CCN(Cc2cccnc2)CC1	-4.7%[44.1 µM]
COc1ccc(-c2nn(-c3ccccc3)cc2CN2CCN(C)CC2)c(F)c1	10µM*
CNC(=O)c1cc[nH]c1C1CCCN(C(=O)C2CC=CCC2)C1 (centres undefined)	7.3%
O[C@@H]1C[C@@H](c2nc(-c3ccc4c(c3)OCO4)no2)N(Cc2cccc(OC(F)(F)F)c2)C1	-10.0%
COc1ccccc1CN1C(=O)O[C@@H]2CN(C(=O)NC3CCCCC3)C[C@@H]21	-2.5%
CN1C(=O)c2cccn2CC1CNC(=O)c1[nH]nc2c1COc1ccccc1-2 (centres undefined)	8.91µM*
CN1CCOc2c(C(=O)NCc3cnn(C)c3)cc(-c3ccccc3)cc21	i
CC1=C[C@@H](CNc2ccccn2)[C@H](C(C)C)C[C@H]1Cc1nnc(-c2cncn2C)o1	5.62µM*
CCOc1ccc(NC(=O)Cn2cc(C(=O)c3ccc(F)cc3)c(=O)c3cc4c(cc32)OCCO4)cc1	9.5%
O=C(Nc1cccc(Cl)c1Cl)N1CCC2(CC1)SCC(=O)N2Cc1ccco1	i
COc1cc(OC)cc(-c2onc(C)c2C(=O)NCCc2ccc(F)cc2)c1	-3.7%
Cc1cnc(C(=O)N2CCCC(CCc3cccc(F)c3)C2)cn1 (centres undefined)	2.0%
O=S(=O)(c1ccc2c(c1)OCCO2)N1CCC2(CCNCC2)C1	-4.4%
O=C(c1ccc(Cl)cc1)N1CCn2c(nn(-c3ccc(C(F)(F)F)cc3)c2=O)C1	6.2%
COC(=O)CN(C)Cc1cn(-c2ccc(C)cc2)nc1-c1cccc(C)c1	-11.5%
CCc1cc(=O)n(CC(=O)NCc2ccc(OC)c(OC)c2)c(N2CCOCC2)n1	i
CC(C)(C)CNC1(Cc2cc(-c3ccccn3)on2)COC1	i
COc1ccc(CN2C(=O)[C@@H]3C[C@@H](CN3C3CCN(C)CC3)Oc3ccccc32)cc1	10µM*
SMILES	Pf Dd2 growth
COc1ccc(-c2nc(C)nc3c2CCN(C(=O)c2ccc(C)cc2)CC3)cc1	-18.8%
O=C(c1ccccc1)N1CCc2c(n(Cc3ccccc3)n(-c3ccccc3)c2=O)C1	-1.1%[44.1 µM]
Nc1nc(CC(=O)N2CCCC(CNC(=O)c3ccc(F)cc3)C2)cc(=O)[nH]1 (centres undefined)	-20.4%
COc1cccc(Nc2cc3c(cn2)CN(Cc2cccnc2)CCN3)c1	-15.3%[44.1 µM]
COc1ccc(CN2CCc3nc(C)nc(-c4ccc(O)cc4)c3C2)cc1	i
CCO[C@H]1CN(C(=O)CSc2ccc(Cl)cc2)C[C@@H]1O	4.3%
CNC(=O)c1cccc(-c2cnc(Nc3cccnc3OC)c3c2CCO3)c1	i
CN(C(=O)C1CCN(c2ncnc3c2nc2n3CCCCC2)CC1)c1ccccc1F	-19.5%
CCC(C)C(=O)N1CCc2c(c(C(=O)O)nn2CCCc2ccccc2)C1 (centres undefined)	-0.6%
COc1cc(OC(F)(F)F)ccc1C(=O)N1CCC(c2nnc3n2C(C(=O)O)CC3)CC1 (centres undefined)	6.9%
O=C1NC(=NC2CCCCC2)C2(CCCN(Cc3ccccc3)C2)N1c1cc(F)cc(F)c1 (centres undefined)	7.08µM*
Cn1cccc1C(=O)N1CCN(C(=O)c2nnn3c2COC(c2ccc(Cl)cc2)C3)CC1 (centres undefined)	-6.6%
O=C1NCN(Cc2ccc(Cl)cc2)C12CCN(Cc1ccccc1C(F)(F)F)CC2	i
COc1cccc(NC(=O)Cn2c(C)ccc(NC(=O)Nc3ccc(C)cc3)c2=O)c1	-23.7%
COc1ccc(CN2CCc3nc(N4CCN(C)CC4)[nH]c(=O)c3CC2)c(OC)c1	36.8%[5.79 µM]
Cn1cc(CN2CCNc3cc(Nc4ccccc4)ncc3C2)cn1	i
CCOC(=O)N1CCC(NC(=O)c2ccc3c(c2)N(Cc2cc(C)ccc2C)C(=O)c2ccccc2S3(=O)=O)CC1	11.2µM*
CC(=O)Nc1ccc(C(O)[C@H]2COCC(=O)N2CC2CCCCC2)cc1 (some centres undefined)	17.4%[44.1 µM]
Cc1cc(C(=O)N2CCN(c3cccc(Cl)c3)CC2)c2c(C)nn(-c3ccccc3Cl)c2n1	11.2µM*
CN1C(=O)[C@@H]2C[C@@H](CN2C(=O)c2ccccc2)Oc2ccccc21	9.6%[44.1 µM]
CCOc1ccc(C(=O)c2cn(Cc3ccc(OC)cc3)c3cc(OC)c(OC)cc3c2=O)cc1	10µM*
COCCNC(=O)c1ccc(OC2CCN(CC3CCOC3)CC2)c(Cl)c1 (centres undefined)	-11.4%
COc1ccc(C2Cn3cnc(C(=O)N4CCC(C(=O)Nc5cccc(Cl)c5)CC4)c3CO2)cc1 (centres undefined)	-21.5%
COC1CCOC2(CCN(C(=O)NCCc3ccccc3)CC2)C1 (centres undefined)	11.8%
CCOc1ccc(NC(=O)c2ccc(F)c(S(=O)(=O)N(CC)Cc3ccccc3)c2)cc1	13.2%
SMILES	Pf Dd2 growth
CCc1cccc(NC(=O)CN2C(=O)NC3(CCC(C)CC3)C2=O)c1 (centres undefined)	-17.1%
COc1ccc(C)cc1Nc1c2c(nc3nc(-c4cccs4)nn13)CCCC2	46.7%[0.594 µM]
CCCc1ccc(S(=O)(=O)N(CCC)CC2CCOC2)cc1 (centres undefined)	21.8%[5.79 µM]
CCCC(=O)N1C2CCCC1CC(=O)C2	-0.1%[44.1 µM]
CCOC(=O)C1(Cc2ccccc2)CCCN(S(=O)(=O)c2ccc(OC)c(OC)c2)C1 (centres undefined)	i
CCNC(=O)N1CCOc2ccc(CCC(=O)Nc3ccc(F)cc3F)cc2C1	-9.0%
O=C1CCN(C(=O)C2CCN(C(=O)C3(c4ccccc4)CC3)CC2)CCCCCCN1	2.5%
COCCN1CC(CO)C2(CCN(C(=O)c3ccc4ncccc4c3)CC2)C1 (centres undefined)	43.2%
CN1C(=O)CCC2(CNC(=O)c3ccncc3)CCC=C12 (centres undefined)	-24.1%
CCCN1CCCC12Cc1ccccc1CN(C(=O)CNC(C)=O)C2 (centres undefined)	9.3%
O=C1NC2(CCN(C(=O)c3ccc(F)cc3)CC2)COc2ccccc21	-12.0%
CC(C)NC(=O)N[C@H]1CCN2C(=O)c3cc(-c4ccc5c(c4)OCO5)ccc3NC(=O)[C@@H]2C1	i
CCOc1cc(=O)n2c(c1C(=O)N1CCCc3ccccc31)CCCC2	22.9%
Cc1cnc(CC2CCN(C(=O)c3nn(C)c4ccccc34)C2)n1CC1CC1 (centres undefined)	i
CCOc1ccc(-c2n[nH]c3c2C(c2cccs2)N(c2ccc(Br)cc2)C3=O)cc1 (centres undefined)	3.55µM*
